Bioassay records deposited in PubChem by National Center for Advancing Translational Sciences (NCATS).
KB-3-1 tox = KB-3-1 parental cell cytotoxicity; KB-3-1 viability, CellTiter-Glo ATP luminescence, 72 h; 400,000 tested, 1.4% active; Potency, µM (top dose mostly 46.1 µM), actives largely listed as cytotoxic; also: nearly all actives have a fitted effect of over 60% in size
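Luminescent ATP read-out (CellTiter-Glo) measures survival of drug-naive KB-3-1 cells after 72 h compound exposure at 37 °C. Titration series was screened from lowest to highest concentration, with DMSO vehicle plates as background controls.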
12-LOX inh = ALOX12 (human) lipoxygenase inhibition; P18054; purified 12hLO, xylenol orange hydroperoxide absorbance; Potency, µM (top dose mostly 108 µM), actives largely listed as inhibitors; 580,000 tested, 1.1% active; AID 1671190
Target sequence (P18054 whole entry, looked up): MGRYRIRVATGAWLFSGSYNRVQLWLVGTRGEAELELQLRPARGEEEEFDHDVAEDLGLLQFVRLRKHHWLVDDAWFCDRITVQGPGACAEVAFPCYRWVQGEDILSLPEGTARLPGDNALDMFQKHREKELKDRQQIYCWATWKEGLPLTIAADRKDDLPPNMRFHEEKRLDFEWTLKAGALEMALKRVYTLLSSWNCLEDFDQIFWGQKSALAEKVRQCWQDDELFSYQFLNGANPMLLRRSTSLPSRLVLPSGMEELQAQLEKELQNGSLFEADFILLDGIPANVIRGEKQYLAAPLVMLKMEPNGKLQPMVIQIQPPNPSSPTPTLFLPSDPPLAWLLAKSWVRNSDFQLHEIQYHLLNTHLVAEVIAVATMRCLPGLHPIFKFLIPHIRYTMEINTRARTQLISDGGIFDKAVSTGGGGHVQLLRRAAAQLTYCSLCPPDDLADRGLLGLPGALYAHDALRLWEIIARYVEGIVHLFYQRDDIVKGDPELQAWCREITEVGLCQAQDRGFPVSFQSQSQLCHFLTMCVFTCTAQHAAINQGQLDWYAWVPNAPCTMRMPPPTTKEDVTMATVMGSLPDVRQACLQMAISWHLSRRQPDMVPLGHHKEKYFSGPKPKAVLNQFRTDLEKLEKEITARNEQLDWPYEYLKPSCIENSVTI
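Purified human 12hLO (150 nM final) in 25 mM Hepes, 0.01% Triton X-100, pH 7.0 was preincubated 15 min at room temperature with compound. Then 40 uM arachidonic acid was added, 30 min. Hydroperoxide was read by Fe-XO absorbance ratio 573/405 nm.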
KB-V1 MDR tox = kills drug-selected multidrug resistant KB-V1 cells; KB-V1 MDR cells viability, CellTiter-Glo, 72 h; Potency, µM (top dose mostly 46.1 µM), usual class: cytotoxic; 400,000 tested, 3.4% active; also: nearly all actives have a fitted effect of over 60% in size
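KB-V1 MDR subline cells in DMEM (phenol-red free, 10% FBS) exposed to compounds in qHTS concentration series for 72 h at 37 degrees C. Viability read by CellTiter-Glo luminescence; concentration-effect curves fitted after normalization and correction.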
MCF10A rerep = induces DNA re-replication in MCF 10a normal breast cells; MCF 10A DNA re-replication, Hoechst nuclear intensity, 48 h; 350,000 tested, 2.9% active; Potency, µM (series often up to 46.1 µM), most hits filed as activators; AID 624296; also: nearly all actives have a fitted effect of over 50% in size
SW480 rereplic = inducers of DNA re-replication in SW480 colon cancer cells | Potency, µM (series often up to 46.1 µM), usual class: activators | SW480 DNA re-replication, Hoechst DNA content imaging, 48 h | 340,000 tested, 1.8% active; also: nearly all actives have a fitted effect of over 55% in size
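First, 250 cells per well were seeded. Next, compound or vehicle (23 nL) was pinned in, plates sat 48 hr at 37 C. Finally Hoechst was added for 40 min before fluorescence scanning.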
PINK1 modulator = modulators of PINK1 expression. AID 624263. 410,000 tested, 0.2% active. Potency, µM (highest dose often 76.6 µM), hits mostly activators. PINK1 immunofluorescence, high-content cytometry, 24 h; active = well fitted activation curve with a large enough effect; inconclusive = small, poorly fitted or top-dose-only effect; cell line not stated here; also: nearly all actives have a fitted effect of over 65% in size
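Compound titrations (5 concentrations, 24 h) on a stable cell line; DMSO and CCCP controls. Endpoint: fixed-cell PINK1 immunofluorescence with mitochondrial, cell and nuclear markers, scanned by microplate cytometer.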
Numbers stand for hits; – = inactive; ? = inconclusive; · = no result given; [ ] = dose if it differs, or a comment. Hits are enriched below; roughly 5.8% of the tested compounds scored in any of these assays. Unless noted, calls follow the shape of the dose curve; as a rule, active = well fitted curve in the direction sought with a large enough effect; inconclusive = small, poorly fitted or top-dose-only effect, or another doubt; inactive = no such curve, though single readings can be large; an effect the other way counts as inactive or inconclusive.

SMILES	KB-3-1 tox	12-LOX inh	KB-V1 MDR tox	MCF10A rerep	SW480 rereplic	PINK1 modulator
CN(Cc1ccc2c(c1)OCCO2)C(=O)CN1C(=O)NC2(CCCCC2)C1=O	–	–	–	–	–	–
COc1ccc(-c2ccc3oc(-c4ccsc4)c(-c4ccc(OC)cc4)c3c2)cc1	–	–	–	–	–	–
O=C(Nc1cc2c(cc1Sc1ccccc1)OCCO2)c1ccc2c(c1)OCCCO2	·	–	·	·	·	·
CCCCNc1nc(-c2ccc3c(c2)CC(=O)N3)cs1	·	31.6µM	·	·	·	·
Cc1ccc(NC(=S)NNC(=S)NNc2ccccc2)cc1C	–	40µM	–	·	·	?
COc1cccc(NC(=S)NC(=O)/C=C/c2ccco2)c1	?	–	?	?	?	–
O=C(NCCc1ccccn1)C1c2ccccc2C(=O)N(C2CCCCC2)C12CCCCC2 (stereo unspecified)	·	–	·	·	·	·
CCOc1ccc(Cn2cnc3c2c(=O)n(C)c(=O)n3C)cc1OCC	·	–	·	·	·	·
CC1CCN(c2ccc(NC(=O)c3ccccc3SC3CCS(=O)(=O)C3)cc2)CC1 (stereo unspecified)	·	6.31µM	·	·	·	·
CCN(CCNC(=O)C1CCN(Cc2nc(-c3ccc(Cl)cc3)oc2C)CC1)c1ccccc1	–	–	7.31µM	?	?	–
O=C(c1ccc2c(c1)OCO2)N1CC2(Cc3ccccc3NC2=O)C1	·	–[6.33 µM]	·	·	·	·
COC(=O)c1cccc(N2C(=O)C[C@](Sc3ccc(OC)cc3)(C(=O)N3CCN(c4ncccn4)CC3)[C@H]2c2ccc(OC)cc2)c1	·	–	·	·	·	·
COc1cc(/C=N/O)cc(Br)c1OCc1ccc(C(=O)O)cc1	·	–	·	·	·	·
COc1ccc(C(=O)NC(=S)Nc2cccc3cc(O)ccc23)cc1OC	?	10µM	?	?	–	–
CCOc1cc(N2CCOCC2)c(OCC)cc1NC(C)C(=O)N1CCN(CC)CC1 (stereo unspecified)	–	3.2µM	–	–	–	–
CCc1cccc(OCCCCN(CC)CC)c1	–	1.12µM	–	–	–	–
CCOc1ccccc1/C=C/c1nc2ccccc2[nH]c1=O	–	?	–	?	23.1µM	–
O=C(Nc1ccc(F)cc1)c1cccc(N2C(=O)C3C4CCC(C4)C3C2=O)c1 (stereo unspecified)	?	–	10.3µM	–	–	–
COc1ccc2c(c1)sc(N)[n+]2Cc1cc(C)cc2cccnc12	4.6µM	–	4.6µM	4.6µM	8.2µM	?
CCc1nnc(NC(=O)c2cnccn2)s1	–	–	–	18.4µM	–	–
Cc1cccc(N(C)S(=O)(=O)c2ccc(-c3coc(C)n3)cc2)c1	·	–	·	·	·	·
CSc1ccccc1NC(=O)CSCc1nc2sc(C)c(C)c2c(=O)[nH]1	–	–	–	2.3µM	–	–
CCc1nc2c(OCc3ccccc3)cccn2c1N(C)C(=O)COc1ccccc1	–	–	–	·	·	–
c1ccc(CCNc2ncnc3ccccc23)cc1	?	–	?	–	–	–
COc1ccc(NC(=S)Nc2ccc(OCc3ccccc3)cc2)c(OC)c1	?	35.5µM	16.4µM	–	–	–
SMILES	KB-3-1 tox	12-LOX inh	KB-V1 MDR tox	MCF10A rerep	SW480 rereplic	PINK1 modulator
CS(=O)(=O)c1nc([N+](=O)[O-])nn1CCCc1ccccc1	26µM	·	?	4.6µM	–	–
COc1ccc(C(O)(c2ccccc2OC)C(CN2CCOCC2)c2ccccc2)cc1 (stereo unspecified)	?	–	20.6µM	–	–	–
COc1ccc(-c2noc(CCCCC(=O)N3CCN(c4cc(C)ccc4C)CC3)n2)cc1	?	–	?	–	–	–
Cc1nn(-c2ccccc2)c(N2CCCC2)c1/C=N/NC(=S)Nc1ccc(F)cc1	?	?	–	–	5.8µM	–
CSc1cc(-c2ccc(Cl)cc2)c(C(=O)NC(C)C)s1	–	–	–	?	?	–
COc1ccccc1CNC(=O)Cc1ccc(Br)cc1	–	–	23.1µM	?	·	–
CCOC(=O)c1sc(NC(=O)CC)nc1C	–	–	–	?	–	–
CC(=O)N1CC(C)Sc2ccc(S(=O)(=O)NCCc3ccc(C)cc3)cc21 (stereo unspecified)	–	–	–	?	–	–
